Reference: PubChem BioAssay AID434973 (Sanford-Burnham Center for Chemical Genomics, 2010)
Among all 330,000 compounds or so, about 4,900 (1.5%) were called active.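 The calls were made as follows: active = inhibition above about 50% at the single test dose (limit read from the data); inactive = the rest.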 Shown is part of a subset that was picked to be rich in actives.

Molecular target: Sentrin-specific protease 7 (Homo sapiens) (UniProt Q9BQF6)
Assay: blockers of human SENP7 peptidase activity – biochemical, luminescence, uHTS, primary screen (AID 434973);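 also: plate controls were DMSO with enzyme for no effect and no enzyme buffer wells for full effect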
Settings: recombinant SENP7, Z-RLRGG-aminoluciferin luminescence, 40 min; at 5 µM; stronger effect = higher value

inhibition, active:
COc1cccc(-c2nc3cc(C)ccc3o2)c1 99.9%
COC(=O)c1sc(NC(=O)c2ccc(OC)cc2OC)nc1C 101%
O=C(NC(=O)c1ccccc1)Nc1ccccc1O 55.8%
COc1ccc(C(=O)Nc2ccccc2C(=O)N/N=C/c2ccccc2OC)cc1 64.8%
O=C(Nc1ccccc1F)c1ccc2c(c1)OCO2 67.5%
COCn1c(COc2ccccc2)nc2ccccc21 65.8%
C=CCNC(=S)N1CCN(CCN=Cc2c(C)[nH]n(-c3ccc([N+](=O)[O-])cc3)c2=O)CC1 87.2%
Cc1cc(C(=O)Nc2nnc(C3CC3)s2)c(C)s1 77%
C/C(=N\NC(=O)c1ccc(C)cc1)C1C(=O)c2ccccc2C1=O 77.1%
O=c1[nH]c(CCl)nc2cc(-c3ccc(Cl)cc3)sc12 63.1%
Cc1noc(C)c1/C=N/Nc1ccc2ccccc2n1 52.5%
c1ccc2sc(NN=C3CCCC3)nc2c1 82.2%

inhibition, inactive:
COc1cccc(-c2nnc(SCCOc3ccc4c(C)cc(=O)oc4c3)o2)c1 7.33%
C=C(Br)Cn1c(CCCC)nc2ccccc21 2.52%
COc1cccc(Nc2nc(N)c([N+](=O)[O-])c(NCc3ccco3)n2)c1 3.33%
O=C(O)c1cc2ccccc2c(=O)s1 -3.56%
CCCc1cc(=O)oc2c(C)c(OCC(=O)N3CCC(C(=O)O)CC3)ccc12 -6.34%
CC[C@]12c3[nH]c4cc(CCC(=O)N(C)C)ccc4c3CCN1C(=O)[C@@H](CC(=O)NCCCn1ccnc1)C[C@@H]2C(=O)N1CCN(C(=O)C2CC2)CC1 -1.68%
CNc1[nH]ncc1[N+](=O)[O-] 3.45%
Cc1ccc(C)c(C(=O)N2CCC(n3nccc3NC(=O)C3CC3)CC2)c1 0.772%
CN(C(=O)c1cc2c(=O)n3ccccc3nc2s1)C1CCCCC1 -3.91%
CC12CN(Cc3ccccc3)CC(C)(CN(Cc3ccccc3)C1)C2=NO -9.93%
O=C(CC1OC(=O)c2ccccc21)NC1CCCCC1 (stereo not given) 1.77%
CC(C(=O)Nc1ccc(S(=O)(=O)N2CCCC2)cc1)N(C)Cc1ccc(F)cc1 (stereo not given) 8.65%
Cc1cccc(-n2c(C)cc(/C=N\NC(=O)c3cccs3)c2C)c1 -3.16%
COc1ccccc1C(=O)NNC(=O)c1ccc(NC(=O)c2ccccc2)cc1 11.6%
Cc1ccc(NC(=O)Nc2nnc(-c3ccncc3)s2)cc1 -3.06%
COc1cc(C2/C(=C(\O)c3ccc4c(c3)CC(C)O4)C(=O)C(=O)N2c2nnc(C)s2)cc(OC)c1OC (stereo not given) 0.235%
Cc1ccc(Nc2nnc(SC(C)C(=O)NC3CC3)s2)cc1 (stereo not given) 7.35%
CC1CN(c2cc(=O)n(-c3cccc(Br)c3)c(=O)[nH]2)CC(C)O1 (stereo not given) 4.5%
CCCC(CNC(=O)COC(=O)C1=NNC(=O)CC1)c1ccc(Cl)cc1Cl (stereo not given) -4.17%
Cc1nc(-c2ccccc2)sc1C1(C)CC(c2cccnc2)=NO1 (stereo not given) -12.6%
CC1(C)CC(=O)C(C=NCCN2CCN(C(=S)Nc3cccc(Cl)c3)CC2)=C(O)C1 -11.9%
Cc1ccc(-n2c(-c3ccc(Cl)cc3)n[nH]c2=S)cc1 -0.859%
COc1cccc(NCCC(=O)c2cccc([N+](=O)[O-])c2)c1 13.1%
O=C(CN1C(=O)NC2(CCCC2)C1=O)NCC1CCCO1 (stereo not given) 4.93%
O=C(CN1CCOCC1)N1CCCc2c1c(=O)oc1ccc(OCc3ccccc3)cc21 4.73%
COc1ccc(-c2csc(NC(=O)COC(=O)Cc3ccc(Cl)cc3Cl)n2)cc1 4.91%
CCOc1ccc(Oc2nc(C)cc(OC)n2)nn1 -1.32%
OC(COCC1COc2ccccc2O1)CN1CCN(c2ccc(F)cc2)CC1 (stereo not given) -0.332%
Cc1ccc(NC(=O)CN2CCc3ccccc3C2)cc1 -5.44%
O=C(NCCC(=O)N1O[C@@H]2C=C[C@H]1C2)OCC1c2ccccc2-c2ccccc21 3.86%
Cc1ccc(NC(=O)c2cccc(S(=O)(=O)N3CCCc4ccccc43)c2)nc1 5.31%
Cc1csc(NC(=O)c2ccc(C)s2)n1 0.528%
O=C(Nc1ccc(NC(=O)c2ccc3c(c2)OCO3)cc1)c1cccc(Cl)c1 1.85%
Cc1ccc(CN2CCN(/N=C/c3cccnc3)CC2)c(C)c1 4.31%
CSCCC1NC2(C(=O)Nc3ccc(Cl)cc32)[C@@H]2C(=O)N(C3CCCC3)C(=O)[C@H]12 (stereo not given in full) 10.2%
O=C(Nc1cc2ccccc2oc1=O)C1CCCCC1 0.223%
CN1C(=O)c2cccc3c(N)ccc(c23)C1=O -3.67%
CCOc1ccc(S(=O)(=O)Nc2ccncc2)c(C)c1C -7.98%
Cc1ccc(C(=O)NNC(=O)c2ccc3c(c2)OCCO3)cc1 6.51%
Cc1ccccc1C(=O)NC(=S)Nc1ccc(N2CCN(C(=O)c3ccccc3)CC2)cc1 -6.96%
O=C(NCCc1ccccc1)C1CC1 -1.24%
CCCC1CC(C)(C(=O)Cn2[nH]c(=O)ccc2=O)OC1=O (stereo not given) -0.683%
COc1ccc(C(=O)NC(=S)Nc2ccc(Cl)cn2)cc1OC -7.53%
COc1ccccc1OCc1ccc(C(=O)NC(C)c2ccccc2)o1 (stereo not given) -1.75%
Cn1ncc(N2CCN(S(=O)(=O)c3ccc(Br)cc3)CC2)c(Cl)c1=O -5.83%
CCC1(CC)NC(=O)N(CC(=O)OCC(=O)Nc2ccc(C(F)(F)F)cc2)C1=O -0.704%
O=C(NCc1cccc(Cl)c1)C1=CC=CN2CCS(=O)(=O)N=C12 -0.294%
CC(=O)NC1C(Oc2ccc(C=O)cc2)OC(COC(C)=O)C(OC(C)=O)C1OC(C)=O (stereo not given) 5.78%
